# Bioassay records from PubChem.
# Only some compounds are listed: those with a hit (about 0.5% of all), similar ones and a draw of the others.
# E coli growth-1: E. coli V3065 growth inhibition, primary screen, counter-screen for AddAB inhibitor project, absorbance, OD600; 18 h; inhibition, % at 11.9 µM; hit rate 0.27% among 330,000; AID 449728, 2010;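 active = inhibition above the campaign's mean inhibition across all tested compounds plus 3 SD, cut at about 9.9% in these data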;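 also: uninfected addAB+ strain grown without phage in ampicillin broth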
# Tat transport: E. coli Tat export inhibitors, primary screen, MC4100, TorA-mCherry reporter, fluorescence, single point. inhibition, % at 10 µM. hit rate 0.036% among 340,000;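 active = mean replicate inhibition at least 50% and at least half of replicates individually reaching 50%; inconclusive = only one of the two criteria met; inactive = neither criterion met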;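 also: exported cargo escapes ClpAP degradation while cytoplasmic cargo is degraded and loses fluorescence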
# E coli growth-2: E. coli growth inhibition, primary screen, OD600 | Escherichia coli growth, 23 h; active compounds read low | OD600 absorbance (test concentration not listed) | hit rate 0.21% among 330,000 | AID 1053175, 2014;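 active = OD600 absorbance below the run mean of sample wells minus 3.6 SD, in any replicate, cut at about 0.56 in these data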
# AddAB inh: growth inhibition of E. coli expressing H. pylori AddAB, primary screen, AddAB inhibitor project, absorbance | inhibition, % at 11.9 µM | hit rate 0.29% among 330,000 | AID 435030, 2010; in the data active = inhibition above about 12%
# phage Ecoli inh: growth loss of phage-infected E. coli, primary screen, RecBCD inhibitor project, absorbance, with phage, HTS. inhibition, % at 11.9 µM. hit rate 0.26% among 360,000. AID 651602, 2012; in the data active = inhibition above about 11%
# RecBCD conf: growth loss of phage-infected RecBCD+ E. coli, confirmation, RecBCD inhibitor project, absorbance, E. coli V66, T4 gene 2 phage; inhibition, % at 11.9 µM; E. coli V66 + T4 2- phage, growth OD; shares compounds with phage Ecoli inh; AID 651982, 2013; hit rate 45% among 890;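 active = mean inhibition over triplicates exceeding the hit threshold derived in the original primary screen, cut at about 11% in these data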
# Ecoli viability: E. coli viability inhibition, counter-screen for RecBCD inhibitor project, absorbance, high throughput; shares compounds with phage Ecoli inh; absorbance (OD) growth; inhibition, % at 11.9 µM; hit rate 29% among 890; in the data active = inhibition above about 20%;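 also: E. coli strain V66 grown with compound alone and no phage infection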
# AddAB phage OD: growth loss of phage-infected AddAB-carrying E. coli, confirmation, counter-screen for RecBCD inhibitor project, absorbance, E. coli V3065, T4 phage. shares compounds with phage Ecoli inh. E. coli expressing H. pylori AddAB + T4 phage, OD growth; gene 2 mutant T4, recBCD-deleted host. inhibition, % at 11.9 µM. hit rate 45% among 890. AID 651984, 2013;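 active = mean inhibition above the solvent-only control wells' mean plus 3 SD, cut at about 22% in these data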;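 also: higher means less bacterial growth from phage killing when AddAB is blocked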
# A number is an active result; i = inactive; ? = inconclusive; nt = not tested or not shown; ! = not active in a repeat.
SMILES,E coli growth-1,Tat transport,E coli growth-2,AddAB inh,phage Ecoli inh,RecBCD conf,Ecoli viability,AddAB phage OD
Cc1cc(NS(=O)(=O)c2ccc(NC(=S)Nc3ccc(Cl)cc3C)cc2)no1,i,i,i,i,12.4,i,i,i
Nc1c(Cl)ncnc1N/N=C/c1cccnc1,i,i,nt,i,i,nt,nt,nt
O=[N+]([O-])c1cc([N+](=O)[O-])c(Oc2c(Cl)cccc2Cl)cc1NN1CCCCC1,i,i,i,i,13.1,i,i,i
COc1ccccc1NC(=O)C(=NOCc1ccc(C#N)cc1)C(C)=O,nt,nt,i,nt,nt,nt,nt,nt
CN(C)c1ccc(C=c2c3ccccc3n3c2c2c([n+]3C)CCCC2)cc1,nt,i,nt,nt,61.6,71.7,97.2,101.4
CCCCC(=O)NC(c1cccc([N+](=O)[O-])c1)c1ccc2cccnc2c1O (stereo not drawn),nt,i,i,nt,18.9,15.9,i,25.3
O=C(c1ccc(-c2ccccc2)c(F)c1)C1CCCN(CCCn2cccn2)C1 (stereo not drawn),i,i,i,i,99.5,i,i,i
Oc1c(C(Nc2ccccn2)c2cccnc2)cc(Cl)c2cccnc12 (stereo not drawn),10.3,i,i,i,17.5,i,i,i
O=C(c1cccc(C(F)(F)F)c1)N1CCc2c([nH]c3ccccc23)C1C(F)(F)F (stereo not drawn),i,i,i,i,74.8,i,i,i
N#CCCN(C(=O)COC(=O)C1=NNC(=O)CC1)c1ccccc1,i,i,i,i,11.0,i,i,i
NC(=S)NN=Cc1cc(-c2cccc(N)c2)ccn1,nt,nt,nt,nt,21.2,13.8,i,31.7
Cc1ccc(C(=O)ON=Cc2c(N3CCOCC3)n(C)c3ccccc23)cc1,nt,nt,i,nt,nt,nt,nt,nt
CC(=NNC(=O)C1CC1)c1ccc(C)c(C)c1,nt,nt,i,nt,nt,nt,nt,nt
COC(=O)C1C[C@@]2(O)C(O)C(O)C(O)CC2N1CC1CC1 (stereo partly drawn),nt,nt,i,nt,nt,nt,nt,nt
CC(=O)Nc1ccc2nc(SCC(=O)Nc3ccc(N4CCOCC4)c(Cl)c3)sc2c1,i,i,i,i,i,nt,nt,nt
CN(Cc1ccccc1)C(=O)COC(=O)C1=NNC(=O)CC1,i,i,i,i,i,nt,nt,nt
CCOC(=O)c1[nH]c2cc(OC)c(OC)cc2c1NC(=O)c1nonc1C,i,i,i,i,14.0,i,i,i
Cc1nc(N/N=C/c2ccccn2)sc1C,17.9,nt,nt,20.1,16.3,i,i,i
OC(CN1CCN(c2ccccn2)CC1)Cn1c2ccccc2c2ccccc21 (stereo not drawn),i,i,i,i,11.8,i,i,i
COc1cc2nc(Nc3ccc(C)c(Cl)c3)nc(N)c2cc1OC,i,i,i,i,i,nt,nt,nt
Nc1ccc(CCC(=O)N2CCCC2)cc1,nt,i,i,nt,i,nt,nt,nt
O=C(NOCc1ccccc1)OCc1ccccc1,nt,i,i,nt,i,nt,nt,nt
CC(=NNc1nc2ccccc2nc1C)c1ccccc1O,nt,nt,i,nt,nt,nt,nt,nt
COc1cccc(-c2cnc(C(O)c3cc(C)cc(C)c3)[nH]2)c1 (stereo not drawn),nt,nt,nt,nt,13.4,i,i,i
Cc1ccc(C)n1-c1nnc(N2CCC(C(=O)N3CCN(C)CC3)CC2)s1,i,i,i,i,i,nt,nt,nt
SMILES,E coli growth-1,Tat transport,E coli growth-2,AddAB inh,phage Ecoli inh,RecBCD conf,Ecoli viability,AddAB phage OD
COc1cccc(C(Nc2ccccc2)c2ccc3ccc(C)nc3c2O)c1 (stereo not drawn),nt,nt,nt,nt,12.0,i,i,i
COc1ccc(C)cc1NC(=O)CSc1ccc(-c2ccccn2)nn1,i,i,i,i,i,nt,nt,nt
COc1cccc(-c2cnc(C(O)c3ccc(F)c(C)c3)[nH]2)c1 (stereo not drawn),nt,nt,nt,nt,11.9,i,i,i
COc1ccc(-c2nc3ccccn3c2C=O)cc1,i,i,i,i,i,nt,nt,nt
CCC(=O)Nc1ccc(CCC(=O)N2CCCC2)cc1,i,i,i,i,23.6,i,i,i
COc1ccc(CCNC(=O)C2CCN(S(=O)(=O)c3ccc(SC)cc3)CC2)cc1,i,i,i,i,17.3,i,i,i
CN(C)c1ccc(Nc2nc(N)c3ccccc3n2)cc1,i,i,nt,i,i,nt,nt,nt
C#CCOCCOCCOCCNc1nc(N2CCOCC2)nc(N2CCN(C(=O)C(C(C)CC)n3cc(C(N)CO)nn3)CC2)n1 (stereo not drawn),nt,nt,i,nt,nt,nt,nt,nt
Cc1cc(O)c(C(C)C)cc1N=Nc1ccccc1C(=O)O,i,i,i,i,i,nt,nt,nt
COC(=O)c1ccc(NC(=O)Nc2ccc(F)cc2F)cc1,i,i,i,i,i,nt,nt,nt
COC(=O)c1ccc(NC(=O)Nc2cccc(F)c2)cc1,i,i,i,i,11.6,i,i,i
CC(=NNc1nc2ccccc2s1)c1ccncn1,nt,i,nt,nt,26.5,16.8,i,25.3
NC(=O)/C(=C\c1ccc([N+](=O)[O-])o1)c1ccco1,nt,nt,nt,nt,100.0,101.8,102.6,101.1
COc1ccc([N+](=O)[O-])cc1NC(=O)C(C)OC(=O)C1CCCC1 (stereo not drawn),i,i,i,i,i,nt,nt,nt
COc1ccc(N(C)S(=O)(=O)c2ccc(Cl)c(C(=O)NNC(=O)c3ccccc3O)c2)cc1,nt,i,i,nt,12.5,i,i,i
Cc1c(Cc2ccc3c(c2)OCO3)sc(NC(=O)C(C)(C)C)c1C#N,i,i,i,i,100.1,i,i,i
O=c1c2ccccc2nc(N/N=C/c2ccc(O)cc2)n1O,i,i,nt,i,i,nt,nt,nt
Cc1c(Cl)sn(-c2ccc(Cl)cc2)c1=O,nt,?,0.062,nt,97.7,99.5,99.9,99.9
CCOC(=O)[C@@H]1[C@H]2COc3cc(OC)ccc3[C@@H]2N2C(=O)N(c3ccc(C(F)(F)F)cc3)C(=O)[C@@]12C,i,i,nt,i,i,nt,nt,nt
O=C(CCc1ccccc1)NC(c1cccs1)c1cc(Cl)c2cccnc2c1O (stereo not drawn),nt,i,i,nt,16.8,i,i,i
CN(C)CCOc1ccc2c(c1)C(=O)C(=Cc1ncc([N+](=O)[O-])n1C)C2,nt,nt,nt,nt,94.9,86.6,96.4,100.2
COc1ccccc1C(=O)NC(CCSC)C(=O)NNC(=O)c1ccccc1O (stereo not drawn),i,i,i,i,11.7,i,i,i
NCCc1cnc[nH]1,i,i,i,i,13.5!,i,i,i
O=Cc1cc(N=Nc2ccccc2Cl)ccc1O,i,i,i,i,12.5,i,i,i
CC(=O)NC(c1ccc(C)cc1)c1cc(Cl)c2cccnc2c1O (stereo not drawn),nt,i,nt,nt,20.9,11.9,i,i
O=C(CNC(=O)c1ccccc1F)NN=Cc1cn[nH]c1-c1ccccc1,nt,nt,i,nt,nt,nt,nt,nt
CCCCNC1=CC(=O)C(NCCCC)=CC1=O,nt,i,i,nt,i,nt,nt,nt
